Results published in the supplement of paper PMC6331611.
Values joined by “and” are separate entries in the source; they are usually repeats but may differ in a detail not shown here. Equal values may be shown once. ± gives the standard deviation of the averaged measurements. In all, about 1,600 compounds were measured (“normalized intracellular growth (luminescence, IQM-normalized) in RAW264.7 macrophages”: median about 1, lowest 2% from about 0.43 on). The full list was thinned out, with the lowest values kept by preference.

Test system: Salmonella enterica serovar Typhimurium SL1344
Test: normalized intracellular growth (luminescence, IQM-normalized) in RAW264.7 macrophages (fraction of plate interquartile mean); higher = more bacterial growth (less inhibition)
Details: 10 µM

Row | SMILES | normalized intracellular growth (time point: T3 (3 h)) | normalized intracellular growth (time point: Tfinal (~6 h))
1 | CC12CCC(CC1)C(C)(C)O2 | 1.02 ± 0.024 | 0.96 ± 0.18
2 | CC(C)(CO)[C@@H](O)C(=O)NCCC(=O)NCCSSCCNC(=O)CCNC(=O)[C@H](O)C(C)(C)CO | 0.981 ± 0.048 | 0.976 ± 0.089
3 | O=S(=O)(c1cccc2cnccc12)N1CCCNCC1 | 1.02 ± 0.035 | 1.13 ± 0.067
4 | CCCCC(CC)COc1ccc(-c2nc(-c3ccc(OC)cc3)nc(-c3ccc(OCC(CC)CCCC)cc3O)n2)c(O)c1 (stereo not drawn) | 1.02 ± 0.065 | 1.1 ± 0.17
5 | CC[C@H]1OC(=O)[C@H](C)[C@@H](O[C@H]2C[C@@](C)(OC)[C@@H](O)[C@H](C)O2)[C@H](C)[C@@H](O[C@@H]2O[C@H](C)C[C@H](N(C)C)[C@H]2O)[C@](C)(O)C[C@@H](C)C(=O)[C@H](C)[C@@H](O)[C@]1(C)O | 0.964 and 0.725 | 0.913 and 0.963
6 | CCOc1nc2cccc(C(=O)O)c2n1Cc1ccc(-c2ccccc2-c2nnn[nH]2)cc1 | 0.992 ± 0.057 | 1.04 ± 0.034
7 | NC[C@@H]1CC[C@@H](N)[C@@H](O[C@H]2[C@H](O)[C@@H](O[C@H]3O[C@H](CO)[C@@H](O)[C@H](N)[C@H]3O)[C@H](N)C[C@@H]2N)O1 | 1.04 ± 0.023 | 0.976 ± 0.13
8 | C[C@H]1[C@H](OC(=O)CCC(=O)O)O[C@@H]2O[C@@]3(C)CC[C@H]4[C@H](C)CC[C@@H]1[C@@]24OO3 | 0.899 ± 0.045 | 0.869 ± 0.028
9 | Cn1nnnc1SCC1=C(C(=O)O)N2C(=O)[C@@H](NC(=O)[C@H](OC=O)c3ccccc3)[C@H]2SC1 | 0.866 ± 0.094 | 0.979 ± 0.024
10 | C[C@]12C=CC(=O)C=C1CC[C@@H]1[C@@H]2[C@@H](O)C[C@@]2(C)[C@H]1CC[C@]2(O)C(=O)COC(=O)CCC(=O)O | 1.02 ± 0.016 | 0.815 ± 0.11
11 | CC[C@H]1OC(=O)[C@H](C)[C@@H](O[C@H]2C[C@@](C)(OC)[C@@H](O)[C@H](C)O2)[C@H](C)[C@@H](O[C@@H]2O[C@H](C)C[C@H](N(C)C)[C@H]2O)[C@](C)(O)C[C@@H](C)CN(C)[C@H](C)[C@@H](O)[C@]1(C)O | 1.05 ± 0.039 | 0.00697 ± 0.00054
12 | CC1=C(C/C=C(\C)CCC[C@H](C)CCC[C@H](C)CCCC(C)C)C(=O)c2ccccc2C1=O | 0.968 ± 0.067 | 1.08 ± 0.064
13 | OC[C@H]1O[C@@H](O[C@@H]2[C@@H](CO)OC(O)(CO)[C@H]2O)[C@H](O)[C@@H](O)[C@H]1O (mixture of isomers) | 0.999 ± 0.021 | 0.958 ± 0.011
14 | OC[C@H]1O[C@@H](O[C@H]2[C@H](O)[C@@H](O)C(O)O[C@@H]2CO)[C@H](O)[C@@H](O)[C@H]1O (stereo partly drawn) | 1.05 ± 0.022 | 1.04 ± 0.026
15 | CCCCCC(C)N (stereo not drawn) | 0.993 ± 0.077 | 0.979 ± 0.12
16 | CCOC(=O)C1=C[C@@H](OC(CC)CC)[C@H](NC(C)=O)[C@@H](N)C1 | 1.01 ± 0.021 | 1.33 ± 0.15
17 | CCCCc1nc(Cl)c(CO)n1Cc1ccc(-c2ccccc2-c2nnn[nH]2)cc1 | 0.909 ± 0.056 | 0.215 ± 0.0058

Row | SMILES | normalized intracellular growth (time point: T3 (3 h)) | normalized intracellular growth (time point: Tfinal (~6 h))
18 | COc1cc([C@@H]2c3cc4c(cc3[C@@H](O[C@@H]3O[C@@H]5CO[C@@H](c6cccs6)O[C@H]5[C@H](O)[C@H]3O)[C@H]3COC(=O)[C@H]23)OCO4)cc(OC)c1O | 1.1 ± 0.049 | 1.016 ± 0.0097
19 | CC(=O)N[C@@H]([C@@H](O)[C@H](O)[C@H](O)CO)[C@@H](O)CC(=O)C(=O)O | 1.02 ± 0.058 | 1.06 ± 0.24
20 | O=C(CCCN1CCC(O)(c2ccc(Cl)cc2)CC1)c1ccc(F)cc1 | 0.957 ± 0.056 | 1 ± 0.085
21 | CC(=O)N(c1onc(C)c1C)S(=O)(=O)c1ccc(N)cc1 | 0.951 ± 0.011 | 1.02 ± 0.17
22 | O=c1[nH]c(=O)c2ccccc2o1 | 0.963 ± 0.026 | 1.02 ± 0.078
23 | CO/N=C(\C(=O)N[C@@H]1C(=O)N2C(C(=O)O)=C(CSc3nnnn3C)CS[C@H]12)c1csc(N)n1 | 0.987 ± 0.052 | 0.935 ± 0.032
24 | O=C(O)c1cc(O)c2c(c1)[C@H]([C@H]1c3cc(C(=O)O)cc(O)c3C(=O)c3c(O[C@@H]4O[C@H](CO)[C@@H](O)[C@H](O)[C@H]4O)cccc31)c1cccc(O[C@@H]3O[C@H](CO)[C@@H](O)[C@H](O)[C@H]3O)c1C2=O | 0.957 ± 0.08 | 0.961 ± 0.026
25 | CC(C)(O/N=C(\C(=O)N[C@@H]1C(=O)N2C(C(=O)[O-])=C(C[n+]3ccccc3)CS[C@H]12)c1csc(N)n1)C(=O)O | 0.997 ± 0.078 | 0.806 ± 0.12
26 | CCn1cc(C(=O)O)c(=O)c2cnc(N3CCCC3)nc21 | 0.929 ± 0.0075 | 1.04 ± 0.053
27 | C[C@H]1C[C@@H]2[C@H]([C@@H](O)C[C@@]3(C)[C@H]2CC[C@]3(O)C(=O)CO)[C@@]2(C)C=CC(=O)C=C12 | 1.07 ± 0.02 | 0.417 ± 0.054
28 | CCCCCCCCCc1ccc(OCCOCCOCCOCCOCCOCCOCCOCCOCCO)cc1 | 0.99 ± 0.013 | 1.1 ± 0.048
29 | C[C@H](N[C@@H](CCc1ccccc1)C(=O)O)C(=O)N1Cc2ccccc2C[C@H]1C(=O)O | 1.03 ± 0.079 | 1.08 ± 0.12
30 | C[C@H]1O[C@@H](O[C@H]2[C@@H](O)C[C@H](O[C@H]3[C@@H](O)C[C@H](O[C@H]4CC[C@@]5(C)[C@H](CC[C@@H]6[C@@H]5CC[C@]5(C)[C@@H](C7=CC(=O)OC7)CC[C@]65O)C4)O[C@@H]3C)O[C@@H]2C)C[C@H](O)[C@@H]1O | 1.03 ± 0.042 | 1.08 ± 0.087
31 | C[C@H]1[C@H](NC(=O)/C(=N\OC(C)(C)C(=O)O)c2csc(N)n2)C(=O)N1S(=O)(=O)O | 0.992 ± 0.04 | 0.2 ± 0.016
32 | CO[C@H]1C[C@H](O[C@@H]2/C(C)=C/C[C@@H]3C[C@@H](C[C@]4(CC[C@H](C)[C@@H](C5CCCCC5)O4)O3)OC(=O)[C@@H]3C=C(C)/C(=N/O)[C@H]4OC/C(=C\C=C\[C@@H]2C)[C@]43O)O[C@@H](C)[C@@H]1O | 1.01 ± 0.064 | 1.16 ± 0.094
33 | Nc1ccc(S(N)(=O)=O)cc1 | 0.9673 ± 0.006 | 1.07 ± 0.1
34 | COC(=O)N/N=C/c1c[n+]([O-])c2ccccc2[n+]1[O-] | 0.957 ± 0.032 | 0.309 ± 0.16
